Measured values published in PubChem BioAssay AID488857 (Sanford-Burnham Center for Chemical Genomics, 2010).
The whole screen tested about 1,400 compounds, of which about 560 (40%) were called active.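 How the source made its calls: active means mean inhibition over duplicate tests at 10 µM above 50%; inactive means the rest.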 The set was probably picked from earlier hits. Some of the results follow.

assay: ASC/caspase-1 reporter retest in S. cerevisiae at one dose, specificity check for NALP1 project (AID 488857); settings: S. cerevisiae ASC/Caspase-1, beta-galactosidase luminescence, 24 h; at 10 µM; hits give high values

SMILES	inhibition
O=C1S/C(=C\c2ccc(N3CCOCC3)o2)C(=O)N1c1ccccc1	56.8% (active)
Cn1cc(C(=O)NCc2ccc(F)cc2)c(=O)c2cc(S(=O)(=O)N3CCCCC3)ccc21	34.4% (inactive)
S=C(NCCCc1ccccc1)Nc1ccc(Cl)cc1	95.5% (active)
NC(=O)c1ncc(C(F)(F)F)cc1Oc1ccc(C(F)(F)F)cc1	42.5% (inactive)
COc1cccc(CN2CCC(C(=O)N3CCN(c4ccccc4F)CC3)CC2)c1OC	32.3% (inactive)
Cc1ccc2cc3cc(C(=O)NCCCN4CCc5ccccc5C4)oc3nc2c1	35% (inactive)
CCN(CC1COc2ccccc2O1)S(=O)(=O)c1ccc(C)cc1 (configuration not stated)	43.9% (inactive)
CN1CCN(C(=O)CSc2nc3c(c(=O)n(C)c(=O)n3C)n2C)CC1	31.1% (inactive)
CC1CCCC(C)N1C(=O)CN1CCN(c2nc(-c3ccc(F)cc3)cs2)CC1 (configuration not stated)	44.5% (inactive)
CC(C)c1nc(SCC(=O)Nc2ccc3c(c2)OCCO3)n[nH]1	24.2% (inactive)
CC1(C)CC(=O)c2cc(C(=O)O)c(=O)n(-c3ccccc3)c2C1	37.4% (inactive)
CCOC(=O)N1CCN(c2ccc(Cl)c(Cl)c2)CC1	68.9% (active)
Cc1cc(Cl)c(OCCCN2CCCCC2)c(Br)c1	24.1% (inactive)
Cc1cc(Br)ccc1OCCn1ccnc1	59.4% (active)
Cc1ccc(C(C)C)cc1OCCN1CCCC1	54.6% (active)
COc1ccc(N2CCN(CCNC(=O)Nc3ccc(Cl)cc3)CC2)cc1	39.5% (inactive)
Clc1ccc(Cn2c(/C=C/c3ccco3)nc3ccccc32)cc1	46.5% (inactive)
CCOc1cc(CNCc2ccncc2)cc(Br)c1OCc1ccc(F)cc1	67.8% (active)
CCCSc1ccc2nc(-c3ccccc3)cn2c1	88.8% (active)
COc1cccc(/C=N/NC(=O)CCc2c(C)n[nH]c2C)c1	30.6% (inactive)
CSc1ccc(CN(C)CC(=O)Nc2ccc(C)cc2Br)cc1	52.6% (active)
O=C(Nc1ccc(Cl)c(Cl)c1)c1ccncc1	44.9% (inactive)
Cn1c(SCC(=O)NC(c2ccccc2)c2ccccc2)nnc1-c1cccs1	35.6% (inactive)
O=S(=O)(CC(CN1CCCCC1)N1CCCCC1)c1ccc2ccccc2c1 (configuration not stated)	59.8% (active)
COC(=O)C1(C(C[N+](=O)[O-])c2ccc(C)cc2)C(=O)NCC1c1ccco1 (configuration not stated)	49% (inactive)
COc1cc2ccccc2c2c1CCCC2=O	30% (inactive)
CC1CCCCN1C(=S)NCCc1ccccc1 (configuration not stated)	59.1% (active)
